Values joined by “and” are separate entries in the source; they are usually repeats but may differ in a detail not shown here. Equal values may be shown once. The source holds several records for some structures; these can differ, active in one and inactive in another. Active and inactive are the calls of the source. How the source made its calls: active means hit-call score of the fitted dose curve at least 0.9, where 1 is the maximum; inactive means score below 0.9.
Tests used:
[1] = read-out: Urokinase-type plasminogen activator receptor (uPAR), PLAUR (gene 5329); assay: BSK_BE3C_uPAR: BioMAP Diversity Plus: BE3C Assay for Urokinase-type plasminogen activator receptor (uPAR) Biomarker Activity (AID 2283039); settings: primary human bronchial epithelial cells; actives raise or lower the signal
In short: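 Steps: dose human primary bronchial epithelial cells, incubate 24 h, measure uPAR by ELISA, then fit gain- or loss-of-signal response bidirectionally relative to DMSO.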

[2] = read-out: Interleukin-6 (IL6), IL6 (gene 3569); assay: BSK_CASM3C_IL6: BioMAP Diversity Plus: CASM3C Assay for Interleukin-6 (IL6) Biomarker Activity for (AID 2283040); settings: primary human coronary artery smooth muscle cells; actives raise or lower the signal
[3] = read-out: Tissue plasminogen activator (tPA), PLAT (gene 5327); assay: BSK_BE3C_tPA: BioMAP Diversity Plus: BE3C Assay for Tissue plasminogen activator (tPA) Biomarker Activity (AID 2283041); settings: primary human bronchial epithelial cells; actives raise or lower the signal
In short: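 Gain- or loss-of-signal in tPA, measured by ELISA, derived by bidirectional fitting against DMSO. Cells: human primary bronchial epithelial; read at 24 h after chemical dosing.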

[4] = read-out: Interleukin-8 (IL8), CXCL8 (gene 3576); assay: BSK_CASM3C_IL8: BioMAP Diversity Plus: CASM3C Assay for Interleukin-8 (IL8) Biomarker Activity (AID 2283042); settings: primary human coronary artery smooth muscle cells; actives raise or lower the signal;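 further: IL-8 protein level quantified by ELISA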
[5] = read-out: Human Leukocyte Antigen - DR isotype (HLADR), HLA-DRA (gene 3122); assay: BSK_CASM3C_HLADR: BioMAP Diversity Plus: CASM3C Assay for Human Leukocyte Antigen - DR isotype (HLADR) Biomarker Activity (AID 2283043); settings: primary human coronary artery smooth muscle cells; actives raise or lower the signal;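 further: cell-surface HLA-DR protein level quantified by ELISA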
[6] = read-out: Macrophage colony-stimulating factor (MCSF), CSF1 (gene 1435); assay: BSK_CASM3C_MCSF: BioMAP Diversity Plus: CASM3C Assay for Macrophage colony-stimulating factor (MCSF) Biomarker Activity (AID 2283044); settings: primary human coronary artery smooth muscle cells; actives raise or lower the signal;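 further: M-CSF protein amount quantified by ELISA after 24 h exposure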
[7] = read-out: Low-density lipoprotein receptor (LDLR), LDLR (gene 3949); assay: BSK_CASM3C_LDLR: BioMAP Diversity Plus: CASM3C Assay for Low-density lipoprotein receptor (LDLR) Biomarker Activity (AID 2283045); settings: primary human coronary artery smooth muscle cells; actives raise or lower the signal;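 further: LDLR protein level on the cell surface quantified by ELISA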
[8] = read-out: Monocyte Chemoattractant Protein-1 (MCP1), CCL2 (gene 6347); assay: BSK_CASM3C_MCP1: BioMAP Diversity Plus: CASM3C Assay for Monocyte Chemoattractant Protein-1 (MCP1) Biomarker Activity (AID 2283046); settings: primary human coronary artery smooth muscle cells; actives raise or lower the signal;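 further: MCP-1 level quantified by ELISA 24 h after dosing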
[9] = BSK_CASM3C_Proliferation: Cell Proliferation Assessment in the BioMAP Diversity Plus: CASM3C Assay (AID 2283047); settings: primary human coronary artery smooth muscle cells;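 further: sulforhodamine B total protein stain as relative cell number at 560 nm; sub-confluent cells exposed 48 h before staining; fitted both ways against DMSO so gain or loss of cell number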
[10] = read-out: Monokine induced gamma interferon (MIG), CXCL9 (gene 4283); assay: BSK_CASM3C_MIG: BioMAP Diversity Plus: CASM3C Assay for Monokine induced gamma interferon (MIG) Biomarker Activity (AID 2283048); settings: primary human coronary artery smooth muscle cells; actives raise or lower the signal;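 further: MIG protein level measured by ELISA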

Measured: AC50

CCOP(=S)(OCC)Oc1nc(Cl)c(Cl)cc1Cl
inactive: all assays above

CCOP(=S)(OCC)Oc1ccc(S(C)=O)cc1 (centres undefined)
inactive: all assays above

O=C(O)C(F)(F)C(F)(F)C(F)(F)C(F)(F)C(F)(F)C(F)(F)C(F)(F)C(F)(F)C(F)(F)C(F)(F)F
inactive: [2] | [3] | [4] | [5] | [6] | [7] | [8] | [9] | [10]
active: [1] 26 µM and 5.6 µM and 5.59 µM | [3] 7.65 µM and 5.33 µM | [5] 19.1 µM

COP(=S)(OC)Oc1ccc(S(=O)(=O)N(C)C)cc1
inactive: all assays above

COC[C@H](C)N(C(=O)CCl)c1c(C)csc1C
inactive: all assays above

C[C@@H]1C[C@@H]([C@H](O)CC2CC(=O)NC(=O)C2)C(=O)[C@@H](C)C1
active: [1] 4.03 µM | [2] 1.27 µM | [3] 2.91 µM | [4] 6.03 µM | [5] 1.84 µM | [6] 4.28 µM | [7] 0.791 µM | [8] 9.46 µM | [9] 1.63 µM | [10] 1.78 µM

CC1(C)Cc2cccc(O)c2O1
inactive: all assays above

ClC1=C(Cl)[C@]2(Cl)[C@H]3[C@H]([C@H]4C=C[C@H]3C4)[C@@]1(Cl)C2(Cl)Cl
active: [5] 5.83 µM | [9] 8.26 µM
inactive: all other assays above

Oc1cccc2cccnc12
active: [1] 4.95 µM | [3] 2.07 µM | [5] 3.97 µM | [9] 5.5 µM
inactive: all other assays above

OCc1ccco1
inactive: all assays above

Cn1sc(Cl)cc1=O
active: [2] 20 µM | [9] 6.81 µM
inactive: all other assays above

O=C1C2(Cl)C3(Cl)C4(Cl)C(Cl)(Cl)C5(Cl)C3(Cl)C1(Cl)C5(Cl)C24Cl (centres undefined)
active: [1] 6.12 µM | [2] 33.5 µM | [3] 3 µM | [4] 35.6 µM | [5] 14.9 µM | [6] 26.6 µM | [7] 10.5 µM | [8] 31.3 µM | [9] 6.61 µM | [10] 34.2 µM

CC(C)(C)c1cc(O)ccc1O
active: [5] 20 µM | [6] 20 µM | [9] 29.6 µM
inactive: all other assays above

O=C(O)C(F)(F)C(F)(F)C(F)(F)C(F)(F)C(F)(F)C(F)(F)F
inactive: all assays above

Oc1c(I)cc(I)cc1I
active: [1] 2.31 µM | [3] 3.34 µM
inactive: all other assays above

CC(C)CCCCCCOC(=O)c1ccccc1C(=O)OCCCCCCC(C)C
inactive: all assays above

COc1cc(OC)nc(NC(=O)NS(=O)(=O)c2ncccc2C(=O)N(C)C)n1
inactive: all assays above

O=c1[nH]c(=O)[nH]c(=O)[nH]1
inactive: all assays above

CCCCC(CC)CO[N+](=O)[O-] (centres undefined)
active: [2] 31.8 µM | [5] 28.2 µM | [6] 29.6 µM | [8] 20 µM
inactive: all other assays above

COC(=O)Cc1ccccc1
inactive: all assays above

O=C(O)CCC(F)(C(F)(F)F)C(F)(F)F
active: [6] 23.9 µM
inactive: [1] | [2] | [3] | [4] | [5] | [6] | [7] | [8] | [9] | [10]

O=S(=O)(c1ccc(Cl)cc1)c1ccc(Cl)cc1
inactive: all assays above

O=C(OC1CCCCC1)c1ccccc1C(=O)OC1CCCCC1
active: [3] 8.39 µM | [7] 34.2 µM | [9] 33.4 µM
inactive: all other assays above

CC12CC1(C)C(=O)N(c1cc(Cl)cc(Cl)c1)C2=O (centres undefined)
inactive: all assays above

CC(C)c1ccc(CO)cc1
inactive: all assays above

Nc1cccc2ccccc12
active: [7] 12.6 µM
inactive: all other assays above

CC(C)(OO)c1ccccc1
active: [9] 22.5 µM
inactive: all other assays above

O=C(O)C(Cl)(Cl)Cl
inactive: all assays above

NC(=O)O
inactive: all assays above

COc1cc(-c2ccc(N)c(OC)c2)ccc1N
inactive: [1] | [2] | [3] | [4] | [5] | [6] | [7] | [8] | [9] | [10]
active: [9] 15 µM

CCNc1nc(NC(C)(C)C)nc(SC)n1
inactive: all assays above

CCC(C)(C)c1ccc(O)c(C(C)(C)CC)c1
active: [1] 36.6 µM | [2] 29.4 µM | [3] 26.6 µM | [4] 38.7 µM | [5] 16.4 µM | [6] 28.9 µM | [7] 33.8 µM | [8] 34.6 µM | [9] 14.3 µM | [10] 35.8 µM

COP(=S)(OC)Oc1c(Cl)cc(C)cc1Cl
active: [4] 0.213 µM | [9] 20 µM
inactive: all other assays above
